High-throughput results from PubChem.
GPT2 inhibitor = Primary qHTS assay for inhibitors of Glutamate pyruvate transaminase 2 (GPT2); Recombinant GPT2, coupled pyruvate oxidase/HRP Amplex Red fluorescence; Potency, µM (highest dose often 57.7 µM), inactives show at the top dose activity change, negative = inhibition, most hits filed as inhibitors; Alanine aminotransferase 2 (Homo sapiens), Q8TD30; 100,000 compounds, 0.25% hits; also: potency is read from the fitted curve at half-maximal effect; nearly all actives have a fitted effect of over 60% in size
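Inhibition is scored from Amplex Red fluorescence generated when pyruvate oxidase and HRP act on pyruvate released by GPT2. Reactions contain 10ng/uL enzyme, 250uM a-KG and 2mM L-alanine and run 30 min at room temperature.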
IP6K1 inh = Primary qHTS assay for small molecule inhibitors of Inositol hexaphosphate kinase 1 (IP6K1); IP6K1 kinase, ADP-Glo luminescence, 2 h; active compounds read low; 140,000 compounds, 0.81% hits; activity change, % (series mostly up to about 58 µM); Inositol hexakisphosphate kinase 1 (Homo sapiens), Q92551; in the data active = activity change below about -25%
Target sequence (Q92551 whole entry, looked up): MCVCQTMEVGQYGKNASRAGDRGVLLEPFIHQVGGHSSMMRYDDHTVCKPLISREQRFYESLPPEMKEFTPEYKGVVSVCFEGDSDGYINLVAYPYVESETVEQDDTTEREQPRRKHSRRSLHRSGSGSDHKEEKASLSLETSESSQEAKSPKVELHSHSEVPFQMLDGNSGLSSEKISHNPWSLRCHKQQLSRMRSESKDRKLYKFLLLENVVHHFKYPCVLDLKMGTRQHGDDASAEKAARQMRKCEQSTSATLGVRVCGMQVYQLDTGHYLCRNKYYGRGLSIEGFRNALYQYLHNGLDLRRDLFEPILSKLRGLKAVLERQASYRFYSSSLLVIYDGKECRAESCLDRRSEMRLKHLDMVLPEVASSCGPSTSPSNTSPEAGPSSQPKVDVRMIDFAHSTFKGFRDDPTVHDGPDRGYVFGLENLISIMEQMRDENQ
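ADP-Glo luminescence measures ADP made by human IP6K1 during a 2 h RT reaction with ATP/IP6 (mix at 1.3 mM/130 uM); top library doses 57.5 and 19.1 uM final.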
SNCA expr inhib = Primary qHTS assay for inhibitors of alpha-synuclein gene (SNCA) expression | HEK-293 SNCA-luciferase knock-in, luminescence, 24 h | Potency, µM (titrated, usually from 57.2 µM), for the others: at the top dose activity change, negative = inhibition, usual class: inhibitors | 140,000 compounds, 0.17% hits | AID 1671194, 2021;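 also: potency is read from the fitted curve at half-maximal effect; plate controls were DMSO cells for no effect and cell-free wells for full effect; nearly all actives have a fitted effect of over 45% in size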
HEK293 viab = GF-AFC viability counterscreen for inhibitors of alpha-synuclein gene (SNCA) expression; Potency, µM (series often up to 57.1 µM), without a hit: top-dose activity change, negative = cytotoxicity, actives largely listed as cytotoxic; 150,000 compounds, 0.12% hits; HEK-293-SNCA-luc viability, GF-AFC fluorescence, 24 h;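 also: potency is read from the fitted curve at half-maximal effect; 0% = DMSO-treated cells and -100% = medium-only wells without cells; nearly all actives have a fitted effect of over 30% in size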
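Cytotoxicity counterscreen: after 24 h compound treatment of genome-edited SNCA-luciferase HEK-293 cells, live-cell protease substrate GF-AFC read by fluorescence after 30 min; activity scaled between DMSO (0%) and medium-only (-100%), curves Hill-fitted.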
IP6K1 conf = Confirmatory qHTS assay for small molecule inhibitors of Inositol hexaphosphate kinase 1 (IP6K1); Potency, µM (highest dose often 49 µM), without a hit: top-dose activity change, negative = inhibition, actives largely listed as inhibitors; AID 1645852, 2021; shares compounds with IP6K1 inh; recombinant IP6K1 kinase, ADP-Glo luminescence, 2 h; 1,200 compounds, 13% hits; also: potency is read from the fitted curve at half-maximal effect; nearly all actives have a fitted effect of over 65% in size
The depositor's hits bear a star; i = inactive; ? = inconclusive; . = no result given; [ ] = another dose, or the depositor's remark. Shown are actives, neighbours in structure and some others; about 1.1% of the full set was active somewhere. Unless noted, calls follow the shape of the dose curve; as a rule, active = well fitted curve in the direction sought with a large enough effect; inconclusive = small, poorly fitted or top-dose-only effect, or another doubt; inactive = no such curve, though single readings can be large; an effect the other way counts as inactive or inconclusive. Unless noted, % is scaled to controls: 0 for no effect and ±100 for the full control effect.

SMILES	GPT2 inhibitor	IP6K1 inh	SNCA expr inhib	HEK293 viab	IP6K1 conf
CCn1cnc2c(=O)oc3ccc(S(=O)(=O)N4CCN(c5cc(C)ccc5C)CC4)cc3c21	.	-28*	19%	7%	-20%
Cc1ccc(NC(=O)c2ccc(CN3CC[C@H](N(C)C)C3)c(C(F)(F)F)c2)cc1Nc1nccc(-c2cncnc2)n1	3%[27.3 µM]	6	.	21%[23.9 µM]	.
CC(C)C(=O)Nc1cccc(C(=O)Nc2nnc(C(F)(F)F)s2)c1	.	-29*	71%	0%	-11%
COCC(=O)Nc1cccc(-c2nc3cccnc3s2)c1	.	-27*	120%	6%	?
COc1ccc(F)cc1-c1ccc(CN2CCC(NC(=O)c3ccc(C)cc3)C2)cc1 (stereo unspecified)	.	-11	.	.	.
CC(=O)c1cccc(NC(=O)Nc2nnc(N3CCCC3)s2)c1	.	-38*	-26%	-4%	-19%
O=C(NCCc1ccc(Cl)cc1)c1ccc2nnc(-c3cc[nH]c3)n2c1	-3%	-2	-1%	-6%	.
O=C(NOC[C@H](O)CO)c1ccc(F)c(F)c1Nc1ccc(I)cc1F	i	-6	-17%	-5%	-1%
C[C@H]1[C@@H]2[C@@H](O)C([C@H](C)C(=O)N(C)Cc3ccccc3)CC[C@@]2(C)CC[C@@H]1NC(=O)Cc1ccccc1 (stereo partly specified)	-12%	-4	6%	-3%	.
C=Cc1ccc(Cn2c(C(=O)O)c(CNCCc3ccco3)c3ccc(C)cc32)cc1	.	-29*	-27%	?	1%
CCN(CCCNC(=O)c1cc(Nc2ccc(OC)cc2OC)nc2ccccc12)c1cccc(C)c1	.	-36*	3%	-4%	-2%
O=C(NCCCc1ccccc1)c1cc(-c2ccccc2)c2nncn2n1	-3%	-9	16%	-2%	.
CCCCN1CCN(C(=O)c2csc(N3CCN(c4cccc(Cl)c4)CC3)n2)CC1	1%	-11	?	?	.
O=C(c1cnccn1)N1CCC2(CCN(Cc3ccccc3)CC2)CC1	.	.	-9%	7%	.
COc1ccc(-n2c(=O)c3c(n2Cc2ccccc2)CN(CCCc2ccccc2)CC3)cc1	i	-28*	-6%	?	-11%
Cc1ccc(C)c(N2CCN(c3nc4c(S(=O)(=O)c5ccccc5)nnn4c4ccc(Cl)cc34)CC2)c1	.	12	15%	-4%	.
CN(Cc1noc(C2CCCC2)n1)c1cc(C2CC(O)C2)ncn1 (stereo unspecified)	5%[11.5 µM]	-28*	1%	-11%	-3%
O=C(NC1CC1)c1nc2cccnc2n(CCc2ccccc2)c1=O	i	21	?	-5%[87.6 µM]	.
O=C(c1ccoc1)N1CCCN(Cc2ccc3c(c2)OCO3)c2ccccc21	-9%	8	-20%	-8%	.
CCN1CCN(Cc2ccc(Nc3ncc(F)c(-c4cc(F)c5nc(C)n(C(C)C)c5c4)n3)nc2)CC1	3%	2	.	-4%	.
c1ccc(Oc2cc3c(cn2)NCCN(Cc2ccsc2)C3)cc1	i	-29*	11%[87.6 µM]	6%[87.6 µM]	-4%
N#C/C(=C\c1cc(Br)c(O)c(Br)c1)c1nc2ccccc2c(=O)[nH]1	.	-29*	-27%	-3%	1.8µM*
COC(=O)c1cccc(CN2C(=O)SC(Nc3ccc(Cl)cc3)C2=O)c1 (stereo unspecified)	.	-13	10%	-4%	.
CCCCOc1ccccc1C1CC(=O)Nc2cc(C)c(C)cc21 (stereo unspecified)	.	-28*	?	?	-10%
O=C(CC1CCCCN(Cc2ccccc2)C1=O)NC1CCCCC1 (stereo unspecified)	i	-6	3%	6%	.
SMILES	GPT2 inhibitor	IP6K1 inh	SNCA expr inhib	HEK293 viab	IP6K1 conf
CCOC(=O)[C@H]1C[C@]2(CCCCN(CCOC)C2=O)N(C(=O)Cc2cccs2)[C@H]1c1ccco1	.	-6	.	.	.
CCCCOC(=O)/C(C#N)=C/c1ccc(-c2ccc(Br)cc2)o1	.	-31*	39%	9%	9%
Fc1cccc(CNc2nc(-c3ccccc3C(F)(F)F)nc3ccccc23)c1	.	.	.	.	-8%
CN1CCc2c([nH]c3ccccc23)C12CCN(C(=O)C1CC1)CC2	i	-1	34%	3%[12.5 µM]	.
COc1cccc(-c2cnc3[nH]cc(CC(N)=O)c3c2)c1	i	-44*	0%[87.6 µM]	4%[87.6 µM]	?
Cc1cccc(NC(=O)CSc2cn(CC(=O)N3CCCCCC3)c3ccccc23)c1	.	-41*	?	-21%	-4%
COc1ccc(CC(=O)NC2CCN(CCn3nc4n(c3=O)CCCC4)C2)cc1 (stereo unspecified)	.	-5	.	.	.
O=C1C(SCCO)=C(SCCO)C(=O)c2ccccc21	?	.	?	1%	10µM*
O=C(Cc1ccccc1)Nc1cc(-c2ccncc2)nn1-c1ccccc1	i	3	13%	-13%	.
O=c1ncn(CC2CC2)c2ccc(-c3ccoc3)nc12	3%[88.5 µM]	-32*	2%[87.6 µM]	-5%[87.6 µM]	-4%[92.2 µM]
CC1CN(c2ccc(Cl)cc2)C(=O)CN1C(=O)CCn1cccc1 (stereo unspecified)	-21%[11.5 µM]	-33*	4%	15%	-15%
Cn1nc(C(=O)NCc2ccccc2)c2c1-c1ccccc1SC2	.	-22	53%	-6%	.
Cc1nn2c(=O)cc(COC(=O)c3ccc(F)cc3)nc2s1	.	-27*	71%	-5%	-13%
Cc1ccc(S(=O)(=O)c2nc(-c3ccccc3Cl)oc2N2CCCCCC2)cc1	.	4	?	-17%	.
COc1ccccc1-c1ccc(CN2CCCCC2C(=O)NCC(F)F)cc1 (stereo unspecified)	.	18	.	.	.
c1ccc2oc(-c3ccnc4ncnn34)cc2c1	i	-5	68%	-22%	.
O=C(NCc1ccc(Cl)cc1)c1ccc2nnc(-c3cccnc3)n2c1	i	1	2%	7%	.
O=C(Nc1cc(F)ccc1F)c1cc2nc(-c3ccco3)cc(C(F)(F)Cl)n2n1	.	-26*	-21%	8%	-16%
COc1ccccc1Cn1c(=O)c(C(=O)N2CCN(C(=O)Cc3ccc(F)cc3)CC2)nc2cccnc21	i	-5	-5%	4%[12.5 µM]	.
NC(=O)Cc1c[nH]c2ncc(-c3cccc(OC(F)(F)F)c3)cc12	?	-27*	-25%[87.6 µM]	-16%[87.6 µM]	?
COc1cccc(CCC(=O)N2CC3CC(C2)[C@H]2CCCC(=O)N2C3)c1 (stereo partly specified)	0%	23	3%	3%	.
CNC(=O)c1ccc2c(C(=Nc3cccc(CN(C)C)c3)c3ccccc3)c(O)[nH]c2c1	?	-5	?	?	.
CCOC(=O)c1oc2c(c1C)-c1nn(Cc3ccc(Cl)cc3)cc1CC2	.	-38*	4%	9%	?
Nc1cccc(-c2ccc(N3CCOCC3)nn2)c1	i	-30*	?	6%	?
